PubChem BioAssay (NCATS)
Records with an inconclusive call do not appear. Active and inactive are the calls of the source. Calls follow the shape of the dose curve; as a rule, active = well fitted curve in the direction sought with a large enough effect; inconclusive = small, poorly fitted or top-dose-only effect, or another doubt; inactive = no such curve, though single readings can be large; an effect the other way counts as inactive or inconclusive.

What was measured:
[1] = Quantitative High-Throughput drug screen in 47 multiple myeloma cell lines against the NCATS MIPE library collection: AMO1_DSMZ cell viability assay (AID 1918927; also: nearly all actives have a fitted effect of over 30% in size)
How it was run: (§1)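 qHTS of the MIPE 4.0 collection: 500 myeloma cells/well, 48 h drug exposure at 37C in 5% CO2, then CellTiter-Glo for 5 min at room temperature before luminescence reading.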

[2] = Quantitative High-Throughput drug screen in 47 multiple myeloma cell lines against the NCATS MIPE library collection: ARP1_JJKsccF8 cell viability assay (AID 1918928; also: nearly all actives have a fitted effect of over 40% in size)
How it was run: (§2)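 Cell viability inhibition in this qHTS is measured via ATP content (CellTiter-Glo) after 48 h drug exposure at 37 °C. Wells hold 500 cells; DMSO-treated wells define 100% and medium-only wells 0%.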

[3] = Quantitative High-Throughput drug screen in 47 multiple myeloma cell lines against the NCATS MIPE library collection: ARD_JJKsccE7 cell viability assay (AID 1918929)
How it was run: as §1

[4] = Quantitative High-Throughput drug screen in 47 multiple myeloma cell lines against the NCATS MIPE library collection: KMM1_JCRB cell viability assay (AID 1918960); also: nearly all actives have a fitted effect of over 30% in size
How it was run: as §2

[5] = Quantitative High-Throughput drug screen in 47 multiple myeloma cell lines against the NCATS MIPE library collection: KHM11_PLB cell viability assay (AID 1918962); also: nearly all actives have a fitted effect of over 35% in size
How it was run: (§3)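 Myeloma cells (500 per well) were exposed to MIPE 4.0 compounds by pin transfer and incubated 48 hours at 37C, 5% CO2. Viability was read as ATP by CellTiter-Glo luminescence, normalised to DMSO (100%) and media-only (0%) wells.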

[6] = Quantitative High-Throughput drug screen in 47 multiple myeloma cell lines against the NCATS MIPE library collection: JIM3_ECACC cell viability assay (AID 1918963; also: nearly all actives have a fitted effect of over 35% in size)
How it was run: as §3

[7] = Quantitative High-Throughput drug screen in 47 multiple myeloma cell lines against the NCATS MIPE library collection: H1112_PLB cell viability assay (AID 1918967; also: nearly all actives have a fitted effect of over 30% in size)
How it was run: as §1

[8] = Quantitative High-Throughput drug screen in 47 multiple myeloma cell lines against the NCATS MIPE library collection: KMS12BM_JCRB cell viability assay (AID 1918971); also: nearly all actives have a fitted effect of over 35% in size
How it was run: (§4)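 Luminescent ATP measurement with CellTiter-Glo gives viability, scaled between DMSO-only wells (100%) and media-only wells (0%). Cells, 500 per well, faced library compounds for 48 hours at 37C.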

[9] = Quantitative High-Throughput drug screen in 47 multiple myeloma cell lines against the NCATS MIPE library collection: KMS12PE_JCRB cell viability assay (AID 1918972); also: nearly all actives have a fitted effect of over 30% in size
How it was run: (§5)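 CellTiter-Glo ATP luminescence gave viability after 48 h compound treatment at 37C of 500 multiple myeloma cells per well. Normalisation used DMSO-only wells as 100% and media-only wells as 0% viability; primary qHTS of approved and investigational drugs.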

[10] = Quantitative High-Throughput drug screen in 47 multiple myeloma cell lines against the NCATS MIPE library collection: MMM1_PLB cell viability assay (AID 1918976); also: nearly all actives have a fitted effect of over 35% in size
How it was run: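 ATP-based CellTiter-Glo luminescence after 48 h drug exposure (37 °C, 5% CO2) of 500 myeloma cells per well. DMSO-only wells set 100% viability, media-only wells 0%; MIPE 4.0 library added by pin tool.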

[11] = Quantitative High-Throughput drug screen in 47 multiple myeloma cell lines against the NCATS MIPE library collection: Karpas620_DSMZ cell viability assay (AID 1918959); also: nearly all actives have a fitted effect of over 30% in size
How it was run: as §3

[12] = Quantitative High-Throughput drug screen in 47 multiple myeloma cell lines against the NCATS MIPE library collection: Karpas417_ECACC cell viability assay (AID 1918961); details: Karpas417 myeloma viability, CellTiter-Glo ATP luminescence, 48 h; viability (% of DMSO): at 45.8 µM (top of the series)
How it was run: as §5

[13] = Quantitative High-Throughput drug screen in 47 multiple myeloma cell lines against the NCATS MIPE library collection: JIM1_ECACC cell viability assay (AID 1918964)
How it was run: as §1

[14] = Quantitative High-Throughput drug screen in 47 multiple myeloma cell lines against the NCATS MIPE library collection: JJN3_DSMZ cell viability assay (AID 1918966; also: nearly all actives have a fitted effect of over 50% in size)
How it was run: as §1

[15] = Quantitative High-Throughput drug screen in 47 multiple myeloma cell lines against the NCATS MIPE library collection: KMS27_JCRB cell viability assay (AID 1918970); also: nearly all actives have a fitted effect of over 30% in size
How it was run: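 CellTiter-Glo luminescence after 48 h drug exposure at 37 °C; 500 cells/well, 1536-well format, pin-tool compound addition; DMSO = 100%, media-only = 0% viability.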

[16] = Quantitative High-Throughput drug screen in 47 multiple myeloma cell lines against the NCATS MIPE library collection: KMS20_JCRB cell viability assay (AID 1918973); also: nearly all actives have a fitted effect of over 45% in size
How it was run: as §1

[17] = Quantitative High-Throughput drug screen in 47 multiple myeloma cell lines against the NCATS MIPE library collection: KMS26_JCRB cell viability assay (AID 1918975); also: nearly all actives have a fitted effect of over 45% in size
How it was run: as §4

[18] = Quantitative High-Throughput drug screen in 47 multiple myeloma cell lines against the NCATS MIPE library collection: INA6_PLB cell viability assay (AID 1918965; also: nearly all actives have a fitted effect of over 55% in size)
How it was run: as §5

[19] = Quantitative High-Throughput drug screen in 47 multiple myeloma cell lines against the NCATS MIPE library collection: Karpas25_ECACC cell viability assay (AID 1918968; also: nearly all actives have a fitted effect of over 35% in size)
How it was run: as §1

[20] = Quantitative High-Throughput drug screen in 47 multiple myeloma cell lines against the NCATS MIPE library collection: KMS21BM_JCRB cell viability assay (AID 1918974); details: ATP luminescence, 48 h; viability: at 45.8 µM (top of the series) unless noted
How it was run: as §1
Potency is read from the fitted curve at half-maximal effect.

SMILES	Potency [1]	Potency [2]	Potency [3]	Potency [4]	Potency [5]	Potency [6]	Potency [7]	Potency [8]	Potency [9]	Potency [10]	Potency [11]	Potency [12]	Potency [13]	Potency [14]	Potency [15]	Potency [16]	Potency [17]	Potency [18]	Potency [19]	Potency [20]
O=C(CCN1CCN(C(=O)OCc2cc(Cl)cc(Cl)c2)CC1)c1ccc2[nH]c(=O)oc2c1	1.18 µM (active)	inactive	0.0166 µM (active)	inactive	2.64 µM (active)	inactive	inactive	inactive	inactive	10.5 µM (active)										
COc1cc2nc(-c3ccc(N4CCN(C)CC4)cc3)nc(NCCN3CCOCC3)c2cc1OC	0.148 µM (active)	0.059 µM (active)	0.296 µM (active)	0.0469 µM (active)		0.148 µM (active)	1.48 µM (active)	0.166 µM (active)	0.209 µM (active)	0.0743 µM (active)	0.118 µM (active)	0.0166 µM (active)	0.166 µM (active)	0.0148 µM (active)	0.0332 µM (active)	0.105 µM (active)	0.0372 µM (active)			
O=c1cc(CN2CCOCC2)occ1OCCCCCSc1ccnc2cc(C(F)(F)F)ccc12	18.7 µM (active)	20.9 µM (active)		13.2 µM (active)		4.69 µM (active)	0.833 µM (active)	5.9 µM (active)	16.6 µM (active)				18.7 µM (active)	7.43 µM (active)	20.9 µM (active)		16.6 µM (active)	7.43 µM (active)	0.743 µM (active)	
NS(=O)(=O)c1ccc(NC2=CC(=O)c3ccccc3C2=O)cc1	0.59 µM (active)	2.64 µM (active)	2.64 µM (active)			18.7 µM (active)		inactive	0.526 µM (active)						1.32 µM (active)		3.72 µM (active)	11.8 µM (active)		
Clc1ccc(-c2nc3sccn3c2C=NOCc2ccc(Cl)c(Cl)c2)cc1	inactive	inactive		inactive	inactive		inactive		inactive	0.372 µM (active)	inactive	inactive		inactive			inactive	inactive	inactive	
Oc1ccc(C2CCN(c3ccnc4ccccc34)CC2)cc1O	18.7 µM (active)	23.5 µM (active)				11.8 µM (active)		16.6 µM (active)	18.7 µM (active)	9.35 µM (active)	16.6 µM (active)			16.6 µM (active)	18.7 µM (active)	18.7 µM (active)	18.7 µM (active)		7.43 µM (active)	23.5 µM (active)
COCCOc1nc(-c2ccc(Cl)c(Cl)c2)n(-c2ccc(NC(=O)CCl)cc2)n1	16.6 µM (active)	23.5 µM (active)		14.8 µM (active)	11.8 µM (active)		14.8 µM (active)	16.6 µM (active)	14.8 µM (active)		16.6 µM (active)	16.6 µM (active)	14.8 µM (active)	23.5 µM (active)	16.6 µM (active)			11.8 µM (active)	5.26 µM (active)	16.6 µM (active)
CC1(C)CCC2=C(O1)c1ccccc1C(=O)C2=O	4.69 µM (active)	18.7 µM (active)	inactive			18.7 µM (active)		20.9 µM (active)	5.9 µM (active)						3.32 µM (active)	18.7 µM (active)	18.7 µM (active)	20.9 µM (active)		
CC[C@@H]1C=C(C)C[C@H](C)C[C@H](OC)[C@H]2O[C@@](O)(C(=O)C(=O)N3CCCC[C@@H]3C(=O)O[C@H](C(C)=C[C@@H]3CC[C@H](Cl)[C@H](OC)C3)[C@H](C)[C@@H](O)CC1=O)[C@H](C)C[C@H]2OC	9.35 µM (active)	13.2 µM (active)				18.7 µM (active)	18.7 µM (active)		7.43 µM (active)	11.8 µM (active)	13.2 µM (active)			20.9 µM (active)	8.33 µM (active)					
COCCOC(=O)C1=C(C)NC2=C(C(=O)CC(c3ccccc3OC)C2)C1c1cccc(O)c1 (stereo not given)	11.8 µM (active)	10.5 µM (active)	1.66 µM (active)			20.9 µM (active)		10.5 µM (active)					9.35 µM (active)			4.18 µM (active)	8.33 µM (active)		13.2 µM (active)	
O=C(O)c1ccccc1C(=O)Nc1ccc(-c2ccccc2)cc1	inactive	inactive		inactive	inactive	inactive	inactive		inactive		inactive				inactive				inactive	
O=C1NC(=O)C(=Cc2ccc3nccnc3c2)S1	inactive	10.2 µM (active)		2.04 µM (active)		10.2 µM (active)	6.45 µM (active)	8.12 µM (active)	1.15 µM (active)		3.63 µM (active)			8.12 µM (active)	2.29 µM (active)		12.9 µM (active)	7.24 µM (active)	5.75 µM (active)	
Nc1ncnc2c1ncn2[C@@H]1O[C@H](CO)C[C@@H]1O	inactive	inactive		inactive		inactive	inactive	20.9 µM (active)	inactive	1.32 µM (active)	inactive	inactive			inactive	inactive	inactive	inactive	inactive	
